Screens deposited in PubChem BioAssay by National Center for Advancing Translational Sciences (NCATS).
The full list was thinned out, with hits kept by preference.
AmpC no deterg = AmpC beta-lactamase inhibition without detergent | Potency, µM (series often up to 57.1 µM), for inactives: top-dose activity change, negative = inhibition, usual class: inhibitors | P00811 | AmpC nitrocefin hydrolysis, absorbance 480 nm, 0.0001% Triton | AID 485341 | 0.52% of 330,000 active;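 further: potency means the concentration at half of the fitted maximal effect; plate controls were no compound for no effect and no enzyme for full effect; nearly all actives have a fitted effect of over 20% in size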
Target sequence (P00811 whole entry, looked up): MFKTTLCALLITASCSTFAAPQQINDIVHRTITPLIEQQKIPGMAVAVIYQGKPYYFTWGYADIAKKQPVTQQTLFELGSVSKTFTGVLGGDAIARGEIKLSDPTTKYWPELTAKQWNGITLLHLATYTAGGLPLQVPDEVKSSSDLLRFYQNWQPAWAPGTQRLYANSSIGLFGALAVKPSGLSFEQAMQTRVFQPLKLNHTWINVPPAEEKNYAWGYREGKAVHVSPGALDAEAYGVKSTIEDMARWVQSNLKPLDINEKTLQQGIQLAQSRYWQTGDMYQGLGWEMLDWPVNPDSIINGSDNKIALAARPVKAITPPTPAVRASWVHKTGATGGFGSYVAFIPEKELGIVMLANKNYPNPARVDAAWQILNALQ
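AmpC (5.3 nM in the dispensed reagent) in 20 mM phosphate pH 7.0 with 0.01% (detergent screen) or 0.0001% Triton X-100 was preincubated with compounds for 15 min at room temperature. Nitrocefin was then added from an 800 uM solution, and hydrolysis was followed at 480 nm.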
AmpC detergent = blocks E. coli AmpC beta-lactamase in detergent assay | 0.041% of 370,000 active | AmpC hydrolysis of nitrocefin, absorbance 480 nm, 0.01% Triton | Potency, µM (doses to about 114 µM), without a hit: at the highest dose activity change, negative = inhibition, actives largely listed as inhibitors | P00811;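 further: potency means the concentration at half of the fitted maximal effect; 0% = no-compound wells and -100% = no-enzyme wells; nearly all actives have a fitted effect of over 25% in size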
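20 mM phosphate pH 7.0 + 0.01% (detergent screen) or 0.0001% Triton X-100; 5.3 nM AmpC reagent; cpd preinc 15 min RT; nitrocefin (800 uM stock) to start; A480 q20 s × 4 min; Activity was normalised to no-enzyme and no-compound control wells.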
SARS PLP yeast = inhibitors of SARS-CoV papain-like protease in yeast | 0.19% of 330,000 active | Potency, µM (titrated, usually from 32.9 µM), inactives show at the top dose activity, positive = growth rescue, usual class: activators | S. cerevisiae expressing SARS-CoV PLpro, growth rescue; calls by dose curve; further: potency means the concentration at half of the fitted maximal effect; 0% is about no effect; nearly all actives have a fitted effect of over 55% in size
AMA1-RON2 inh = inhibitors of Plasmodium falciparum AMA1-RON2 interaction; AlphaScreen AMA1-biotinylated RON2 peptide binding; Potency, µM (top dose mostly 58.2 µM), inactives show at the highest dose activity change, negative = inhibition, most hits filed as inhibitors; 0.2% of 360,000 active; AID 720542;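 further: potency means the concentration at half of the fitted maximal effect; 0% = vehicle wells and -100% = peptide control; nearly all actives have a fitted effect of over 45% in size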
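AMA1 (3D7) with his tag at 25 nM final met compounds first, then biotinylated RON2 peptide at 25 nM; detection used donor plus acceptor beads, 10 µg/mL apiece, read by AlphaScreen after 30 min at room temperature.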
Shiga inhibitor = blocks Shiga toxin action in Vero cells; 9.2% of 290,000 active; inhibition, % at 38.7 µM; Vero cells, Shiga toxin protein synthesis inhibition reporter; in the data active means inhibition mostly above about 28%, no sharp cut-off; inactive means mostly below about 43%; further: 0% is about no effect
Cycloheximide cs = counter-screen for Shiga toxin inhibitors: cycloheximide protein synthesis inhibition. cell reporter, cycloheximide protein synthesis inhibition counterscreen. max response, %. 12% of 300,000 active; in the data active means max response mostly above about 13%, no sharp cut-off; inactive means mostly below about 14%; further: read at 38.3 µM for the half of the compounds with a filed dose; 0% is about no effect
Starred values were filed as active, the others as inactive; ? = inconclusive; / = no result shown; + = active, no number; [ ] = remark or other dose. Unless noted, the call rests on the fitted dose curve; in most records, active means well fitted curve in the direction sought with a large enough effect; inconclusive means small, poorly fitted or top-dose-only effect, or another doubt; inactive means no such curve, though single readings can be large; an effect the other way counts as inactive or inconclusive.

SMILES	AmpC no deterg	AmpC detergent	SARS PLP yeast	AMA1-RON2 inh	Shiga inhibitor	Cycloheximide cs
O=C(COc1ccccc1[N+](=O)[O-])N/N=C/c1cccc(OC(=O)c2ccc3c(c2)OCO3)c1	-21%	?	4%	-3%	95*	93*
CC(C)C1Cc2c(sc(NC(=S)NC(=O)c3ccccc3)c2C#N)CO1 (centres undefined)	-20%	-9%	8%	22%	-7	-4
Cc1nnc(NC(=O)CCSc2ccccc2)s1	18%	-6%	13%	-6%	53	-3
O=C1Oc2ccccc2C2(O)C3CCCCCC3C12 (centres undefined)	-15%	2%	0%	8%	-10	-3
COc1ccc(Cn2nnnc2C(CC(C)C)N2CCC(C(N)=O)CC2)cc1 (centres undefined)	21%	-8%	0%	-12%	77*	44*
Cc1cc(C)cc(SCc2noc(C(=O)NCC3CC3)c2C(=O)NCC2CC2)c1	/	/	/	9%	/	/
O=C(NCc1csc(-c2cccs2)n1)Nc1cccc(Cl)c1	-42%	2%	0%	21%	-13	11
CCCCOc1ccc(-c2nc(/C=N/c3nccs3)c(O)o2)cc1	-19%	-8%	-12%	30%[11.6 µM]	2	2
CC(=O)NC(Cc1ccccc1)C(=O)NC1CCN(C(=O)c2cnccn2)CC1 (centres undefined)	-5%	11%	1%	0%	1	-3
COc1cc(SC)ccc1C(=O)NC1CCCCC1	-2%	2%	17%	-1%	51	36*
Cn1c(CSCc2ccc(Cl)cc2)nnc1SCC(=O)Nc1nccs1	-8%	4%	12%	4%	11	-4
O=C1c2ccccc2C(=O)N1CCSC(=S)N1CCOCC1	-5%	7%	3%	-2%	51	26*
O=C(Nc1ccc(Cl)cn1)c1ccc2nccnc2c1	-20%	2%	-5%	-8%	132*	32*
CCOC(=O)c1snc(C(=O)NC2CCCCC2)c1N	-10%	?	-5%	64%	161*	24*
CSc1ccccc1NC(=O)Nc1cccc(Cl)c1Cl	-50%	-9%	0%	-11%	-6	10*
CCCOc1ccc(N/C=C/C(=O)c2ccc(OC)c(OC)c2)cc1	43%	-10%	-1%	-7%	11	-1
O=C(NC(NC(=S)Nc1ccccc1C(=O)O)C(Cl)(Cl)Cl)c1ccco1 (centres undefined)	-20%	-1%	6%	-27%	45*	31*
O=C(/C=C/c1ccccc1)Nc1cccc(S(=O)(=O)Nc2ccccc2F)c1	-28%	-5%	-22%	-16%	39*	10
CCC(=O)N1c2ccc(S(=O)(=O)NC3CCCCC3)cc2CC1C (centres undefined)	-10%	3%	4%	-2%	13	31*
CCOc1ccc(-c2nn[nH]n2)cc1	-17%	-5%	3%	10%	-8	7
N#Cc1c(NC(=O)CSc2nnc(-c3ccccc3)o2)sc2c1CCCC2	?	?	-7%	45%	52*	16*
Cc1ccc(C(=O)Nc2ccc3ncccc3c2)cc1	-58%	-9%	0%	-2%	19	14*
CCOC(=O)c1[nH]cnc1C(=O)Nc1ccc(Cl)cc1	1%	-2%	0%	103%	-6	-2
Cc1nn(Cc2ccccc2Cl)c(C)c1NC(=O)c1noc2c1CCCCC2	70%	4%	-7%	-23%	4	21*
c1coc(-c2nc3nc4ccccc4nc3n2CC2CCCO2)c1 (centres undefined)	29%	-2%	14%	2%	-1	-7
SMILES	AmpC no deterg	AmpC detergent	SARS PLP yeast	AMA1-RON2 inh	Shiga inhibitor	Cycloheximide cs
Cc1cc2nc(C(C)(C)C)cc(N)n2n1	-11%	-2%	1%	-7%	2	1
Cc1csc(NC(=O)c2cc(=O)[nH]c3ccc(S(=O)(=O)N4CCOCC4)cc23)n1	-23%	-5%	-2%	2%	-3	16
Brc1ccccc1-n1nnc(-c2cccnc2)n1	-12%	5%	-2%	-7%	33	29*
Cn1c(NN=O)nc2ccccc21	-2%	1%	0%	-5%	49*	28*
COc1ccc(C(=O)NN2CC(O)=C(c3nc4ccccc4n3C)C2=N)cc1OC	-15%	?	14%	79%	-18	-3
COC(=O)c1oc2ccc(Cl)cc2c1-n1cccc1	-16%	2%	-13%	-2%	8	-1
c1ccc(-c2cccs2)nc1	-5%	-2%	0%	8%	-5	1
CCn1c(C)nc2cc(C(=O)N/N=C/c3cccc(OC)c3O)ccc21	13%	2%	8%	72%	60*	18
O=C(NCCCc1ccccc1)c1ccccc1	-3%	?	?	3%	76*	40*
CCOC(=O)C1(c2ccccc2)NC(c2ccccc2C)C2C(=O)N(c3ccc4c(c3)OCO4)C(=O)C21 (centres undefined)	2%	0%	-10%	-1%	18	-9
NC(=O)c1sc2nc3c(cc2c1N)CCC3	-20%	-4%	-2%	-3%	48*	22*
COc1ccc(-c2cc3nc4ccccc4n3c(N)c2C#N)cc1	-20%	2%	-7%	7%	56*	29*
CCOc1ccc(/C=C2\SC(=S)NC2=O)cc1OC	-34%	-2%	-4%	7%	41*	14*
CCCCN(CCCNC(=O)c1cc(Nc2ccc(OC)cc2OC)nc2ccccc12)Cc1ccccc1	/	0%	/	/	/	/
Clc1ccc(OCc2nnc(-c3ccccc3Br)o2)cc1	-23%	-1%	?	23%	49	12*
O=C(NNC1OC(CO)C(O)C(O)C1O)c1cccnc1 (centres undefined)	-21%	-3%	0%	50%	50*	19*
COc1ccc2oc(=O)c(C(=O)OCc3ccccc3)cc2c1	-24%	-12%	-1%	2%	36	23*
CC1CCN(c2ccc(NC(=O)Cc3ccccc3)cc2)CC1	-15%	3%	0%	-7%	16	14
N#CCCN(C(=O)CSc1ncccn1)c1ccc2c(c1)OCCO2	-32%	-3%	10%	-2%	/	/
Cc1ccccc1-n1nc(-c2ccc(N)cc2)cc1N	6%	0%	?	-2%	4	7
CC(=O)c1c(C(C)=O)c(C)n(-c2ccc3ncccc3c2)c1C	-7%	-5%	2%	-22%	-27	-5
CN(C)c1ccnc(Nc2ccccc2)c1C#N	-15%	-2%	0%	10%	-6	-1
C[C@@H](C(=O)Nc1ccc2ccccc2c1)[C@@H]1C[C@@]1(C)[C@@H](N)c1ccccc1	/	/	/	-4%	/	/
Nc1nc(Cl)cc(Nc2ccccc2Cl)n1	-41%	2%	4%	0%	18	12*
CSc1ccccc1NC(=O)C1CC(c2ccccc2O)=NO1 (centres undefined)	-36%	-8%	1%	11%	93*	41*
COc1ccc(/C(N)=N/OC(=O)c2ccc3c(c2)OCO3)cc1OC	-13%	-8%	-10%	2%	-5	12
Cc1ccc(C(=O)Nc2ccc(Br)c(C(F)(F)F)c2)cc1	-58%	0%	-24%	7%	108*	82*
